The results in this text go back to PubChem BioAssay.

Activity calls are given as the source filed them. Unless noted, the rule behind the calls is not given here.

A short description of experiment [1]: resazurin metabolic signal in HepG2 cells – cell-based, resazurin fluorescence, 24 h, PK04 Diversity Set, profiling panel (AID 1172). Note: test concentration not given here. The conditions noted are these: HepG2 viability, higher = more signal.
Experiment [2] in a line: budding yeast growth changes without added modifier – OD600, strain BY4716, 24 h, basal condition, primary screen (AID 1173). The conditions noted are these: S. cerevisiae BY4716 growth, OD600, 24 h; higher = more signal, called active from +8 up or from −8 down.
A short description of experiment [3]: viability profiling in MM1S myeloma cells – cell-based, resazurin fluorescence, basal, 24 h, PK04 Diversity Set, profiling panel (AID 1174).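 Note: MM1S multiple myeloma cell line; test concentration not given here.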 The conditions noted are these: higher = more signal, called active from +8 up or from −8 down.
Experiment [4] addresses Dihydroorotate dehydrogenase (quinone), mitochondrial (Plasmodium falciparum (isolate 3D7)) (UniProt Q08210). Description: inhibition of P. falciparum DHODH – biochemical, C-terminal His tag, absorbance 600 nm, primary screen (AID 1175).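 Note: recombinant parasite enzyme with a five histidine tag at its C terminus; test concentration not given here.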 The conditions noted are these: PfDHODH enzyme, DCIP absorbance 600 nm; higher = more signal, called active from +8 up or from −8 down.
A short description of experiment [5]: inhibition of PAO1 biofilm formation – strain PAO1, LB-PBS medium, absorbance 600 nm, primary screen (AID 1176). Note: test concentration not given here. The conditions noted are these: P. aeruginosa PAO1 growth/biofilm, A600, 12 h; higher = more signal.
Experiment [6] can be described thus: growth modulation of vineyard yeast isolate – strain RM11-1a, OD600, basal, 24 h, primary screen (AID 1177).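 Note: cultures grown under basal conditions with no added stressor; test concentration not given here.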 Conditions: S. cerevisiae RM11-1a growth, OD600, 24 h; higher = more signal, called active from +8 up or from −8 down.
The nature of experiment [7]: growth of efflux-deficient E. coli DRC39 – strain DRC39, OD650, 24 h, E. coli filamentation inducers, primary screen (AID 1178).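 Note: growth measured as culture turbidity by optical density at 650 nm; test concentration not given here.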 Conditions: E. coli DRC39 acrAB, higher = more signal, called active from +8 up or from −8 down.
The nature of experiment [8]: growth of efflux-deficient E. coli DRC39 – strain DRC39, OD650, 48 h, E. coli filamentation inducers, primary screen (AID 1179).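 Note: screen aims at cell division blockers that make cells filament.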 The conditions noted are these: E. coli DRC39 delta-acrAB growth, higher = more signal, called active from +8 up or from −8 down.
Experiment [9] is described as follows: viability profiling in RPMI8226 myeloma cells – cell-based, resazurin fluorescence, basal, 24 h, PK04 Diversity Set, profiling panel (AID 1180).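 Note: RPMI8826 multiple myeloma cell line at 5000 cells per well; test concentration not given here.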 Conditions: higher = more signal.
Experiment [10] addresses E3 ubiquitin-protein ligase XIAP (Homo sapiens) (UniProt P98170). The experiment can be described thus: small molecules binding XIAP protein – biophysical, small-molecule microarray, fluorescence 635 nm, primary screen (AID 1181).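 Note: score merges 667 nm emission and signal to noise over triplicate slides.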 Conditions: higher = more signal.

Chain of Dihydroorotate dehydrogenase (quinone), mitochondrial (Plasmodium falciparum (isolate 3D7)) (Q08210 whole entry, looked up): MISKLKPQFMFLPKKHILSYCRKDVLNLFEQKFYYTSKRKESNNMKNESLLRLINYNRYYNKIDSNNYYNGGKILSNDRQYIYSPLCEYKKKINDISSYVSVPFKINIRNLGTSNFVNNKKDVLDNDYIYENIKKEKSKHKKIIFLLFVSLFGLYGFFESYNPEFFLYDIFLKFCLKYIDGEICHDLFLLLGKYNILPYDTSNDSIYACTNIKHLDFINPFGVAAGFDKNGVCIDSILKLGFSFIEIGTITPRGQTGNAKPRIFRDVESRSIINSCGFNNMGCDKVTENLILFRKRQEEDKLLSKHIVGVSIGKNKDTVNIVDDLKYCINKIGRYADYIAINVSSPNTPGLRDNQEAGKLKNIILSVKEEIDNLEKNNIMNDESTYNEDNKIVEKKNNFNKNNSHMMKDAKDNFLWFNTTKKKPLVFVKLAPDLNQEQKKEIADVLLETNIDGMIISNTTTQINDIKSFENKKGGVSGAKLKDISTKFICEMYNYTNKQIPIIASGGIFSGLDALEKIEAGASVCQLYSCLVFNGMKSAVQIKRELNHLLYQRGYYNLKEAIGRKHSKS
Chain of E3 ubiquitin-protein ligase XIAP (Homo sapiens) (P98170 whole entry, looked up): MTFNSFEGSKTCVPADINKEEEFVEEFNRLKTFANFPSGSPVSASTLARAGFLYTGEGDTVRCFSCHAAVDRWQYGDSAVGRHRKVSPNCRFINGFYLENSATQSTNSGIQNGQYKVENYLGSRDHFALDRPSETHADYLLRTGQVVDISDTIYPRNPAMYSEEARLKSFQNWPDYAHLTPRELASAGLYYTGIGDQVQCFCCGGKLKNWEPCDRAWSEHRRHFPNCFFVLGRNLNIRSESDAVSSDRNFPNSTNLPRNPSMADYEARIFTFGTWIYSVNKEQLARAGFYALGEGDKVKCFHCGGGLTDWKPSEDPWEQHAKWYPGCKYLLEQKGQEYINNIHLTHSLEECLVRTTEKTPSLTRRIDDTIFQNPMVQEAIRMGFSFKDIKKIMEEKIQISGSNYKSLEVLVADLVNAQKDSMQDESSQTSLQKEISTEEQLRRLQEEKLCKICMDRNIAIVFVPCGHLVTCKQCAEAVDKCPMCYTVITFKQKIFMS

For the compound `Cc1ccc(S[C@]2(C(=O)NCCN3CCOCC3)CC(=O)N(Cc3ccccc3)[C@@H]2c2ccc(CO)cc2I)cc1`, the z-score in [1] was -0.396; in experiment [2], -3.23 (inactive); in [3], -2.91 (inactive); in experiment [5] it was 0.422 (inactive); in experiment [6] it was -1.71 (inactive); in experiment [7], 0.359 (inactive). Besides, the figures for the z-score in [8] and in experiment [9] were -0.46 (inactive) and -2.02, respectively. Also, the figures for the composite z-score in [4] and in experiment [10] were -4.58 (inactive) and -0.152, respectively.
`C=C[C@H](COC(C)=O)N(C(=O)OC(C)(C)C)S(=O)(=O)c1ccc(Br)cc1`: the z-score was 0.738 in experiment [1]; -0.705 (inactive) in [2]; -0.76 (inactive) in [3]; -0.621 (inactive) in experiment [5]; 0.625 (inactive) in experiment [6]; 0.623 (inactive) in [7]. For the same compound, the values for the z-score in [8] and in experiment [9] were 0.386 (inactive) and -0.17, respectively. Moreover, the composite z-score in experiment [4] was -0.0237 (inactive); in experiment [10] it was 0.137.
For `COc1ccc(CCN2C(=O)[C@@]3(c4ccc([N+](=O)[O-])cc4)CC(=O)N(C4CCCCC4)[C@@H]3c3ccc(CO)cc32)cc1`, the z-score in experiment [1] was -0.356; in experiment [2] it was 1.37 (inactive); in [3] it was -0.672 (inactive); in experiment [5] it was 0.944 (inactive); in experiment [6], -0.582 (inactive); in experiment [7] it was -0.0051 (inactive). Also, the figures for the z-score in experiment [8] and in experiment [9] were -0.0209 (inactive) and -0.749, respectively. In addition, the composite z-score in experiment [4] was -25.9 (active); in [10], -0.167.
On to `COC(=O)c1c(CC[C@@H](CO)NC(=O)N[C@H](Cn2cc(Cc3ccccc3)nn2)C(C)C)oc(C(C)=O)c1C(=O)OC`, for which the z-score in experiment [1] is -0.61; in experiment [2], -1.64 (inactive); in experiment [3] it was -0.0537 (inactive); in experiment [5], 0.656 (inactive); in experiment [6] it was -0.705 (inactive); in experiment [7], 1.58 (inactive). In addition, the z-score was 0.582 (inactive) in experiment [8] and -0.193 in experiment [9]. The composite z-score in experiment [4] is -3.09 (inactive); in experiment [10], -0.121.
On to `Cc1ccc(C(C)CC(O)C2C=CC3C(=O)N(C)C(=O)C3N2NC(=O)OC(C)(C)C)o1` (stereo not given), for which the z-score in experiment [1] is -0.427; in experiment [2], -0.626 (inactive); in [3] it was -0.076 (inactive); in experiment [5], 0.434 (inactive); in experiment [6], 0.66 (inactive); in experiment [7], -0.107 (inactive). Moreover, the z-score in experiment [8] is -0.354 (inactive); in experiment [9] it was 0.0437. For the same compound, the values for the composite z-score in [4] and in experiment [10] were -0.166 (inactive) and 0.12, respectively.
Regarding `C=CCOC(=O)[C@H]1[C@@H]2C(=O)O[C@@H](c3ccccc3)[C@@H](c3ccccc3)N2[C@@H](c2ccc(OCCOC(=O)[C@H]3C[C@H]4C(=O)N[C@@H](CC(C)C)C(=O)N4[C@H]3c3ccc(O)cc3)cc2)[C@]12C(=O)Nc1ccc(I)cc12`, the z-score in [1] was -0.598; in [2] it was -0.838 (inactive); in experiment [3] it was -0.491 (inactive); in [5], 0.379 (inactive); in experiment [6] it was 0.919 (inactive); in [7] it was -0.267 (inactive). In addition, the values for the z-score in [8] and in experiment [9] were 0.276 (inactive) and -0.385, respectively. Moreover, the composite z-score in experiment [4] was -1.72 (inactive); in [10] it was 0.109.
Consider `COc1cc2c(cc1OC)CN(C(=O)[C@H]1[C@@H]3C(=O)O[C@@H](c4ccccc4)[C@@H](c4ccccc4)N3[C@@H](c3ccc(O)cc3)[C@]13C(=O)Nc1ccc(C#CC4=CCCCC4)cc13)CC2`, for which the z-score in [1] is -0.436; in experiment [2] it was -1.16 (inactive); in experiment [3], -0.16 (inactive); in experiment [5], 1.08 (inactive); in [6], 0.449 (inactive); in [7], -0.222 (inactive). Besides, the z-score in experiment [8] was -0.273 (inactive); in experiment [9], 0.916. Also, the composite z-score in experiment [4] was -1.05 (inactive); in experiment [10], -0.359.
In the case of `COCCCN1C(=O)[C@@]2(c3ccc([N+](=O)[O-])cc3)CC(=O)N(C3CCCCC3)[C@@H]2c2ccc(CO)cc21`, the z-score in experiment [1] is -0.207; in [2], 1.12 (inactive); in experiment [3], -0.559 (inactive); in experiment [5], 0.158 (inactive); in experiment [6], 0.0091 (inactive); in experiment [7], -0.0215 (inactive). Moreover, the values for the z-score in [8] and in experiment [9] were -0.13 (inactive) and -0.837, respectively. The composite z-score was -26.4 (active) in [4] and -0.37 in [10].
